Active and inactive are the calls of the source. Unless noted, calls come from the whole dose curve; as a rule, active = well fitted curve in the direction sought with a large enough effect in the repeat runs; inconclusive = weak or mixed curves; inactive = no such curve, though single readings can be large; an effect the other way counts as inactive or inconclusive.

Experiment [1] is described as follows: qHTS assay to identify small molecule antagonists of the thyroid receptor (TR) signaling pathway - cell viability counter screen (AID 743064). Note: nearly all actives have a fitted effect of over 50% in size. Note: potency is the fitted concentration of half-maximal effect. Put shortly: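 GH3.TRE-Luc cells, 4 h pre-plating; cpd + T3 1 nM final; 37 °C 23.5 h; CellTiter-Fluor 30 min; fluorescence read.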
On the technique in general: In qHTS, concentration-response curves come from the screen itself.

The nature of experiment [2]: qHTS assay to identify small molecule antagonists of the estrogen receptor alpha (ER-alpha) signaling pathway - cell viability counter screen (AID 743074; calls by dose curve;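 note: HEK293 cells carrying ER-alpha-UAS-bla reporter stimulated with 17beta-estradiol; nearly all actives have a fitted effect of over 45% in size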; note: potency is the fitted concentration of half-maximal effect).
For experiment [3], the target named is Estrogen receptor (Homo sapiens) (UniProt P03372). Nature of the experiment: qHTS assay to identify small molecule agonists of the estrogen receptor alpha (ER-alpha) signaling pathway (AID 743075; calls by dose curve;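 note: HEK293 GripTite cells with ER-alpha and UAS-driven beta-lactamase reporter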; note: potency is the fitted concentration of half-maximal effect).
A short description of experiment [4]: qHTS assay to identify small molecule antagonists of the estrogen receptor alpha (ER-alpha) signaling pathway using the BG1 cell line (AID 743080; calls by dose curve;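 note: BG1 cells stimulated with 17beta-estradiol alongside compound; nearly all actives have a fitted effect of over 25% in size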; note: potency is the fitted concentration of half-maximal effect). Put shortly: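 BG1Luc4E2, endogenous ER-alpha, 4xERE-luc; 5 d charcoal-stripped FBS, phenol red free; 24 h plating; cpd + 17beta-estradiol 21.5 h, 37 C/5% CO2; CellTiter-Fluor viability 30 min, then ONE-Glo luciferase 30 min RT.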

A further experiment concerns the target Aromatase (Homo sapiens) (UniProt P11511). In words: qHTS assay to identify aromatase inhibitors (AID 743083). Note: nearly all actives have a fitted effect of over 55% in size. Note: potency is the fitted concentration of half-maximal effect.
Experiment [5] in a line: qHTS assay to identify small molecule antagonists of the estrogen receptor alpha (ER-alpha) signaling pathway using the BG1 cell line - cell viability counter screen (AID 743081).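 Note: compound given together with 17beta-estradiol as the ER stimulus; nearly all actives have a fitted effect of over 45% in size.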
Experiment [6] in a line: qHTS assay to identify small molecule antagonists of the thyroid receptor (TR) signaling pathway (AID 743065). Note: nearly all actives have a fitted effect of over 55% in size. Note: potency is the fitted concentration of half-maximal effect. The essentials:
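GH3.TRE-Luc rat pituitary cells carrying two TR response elements driving luciferase were plated for 4 h, given compound plus 1 nM T3 (final), and incubated 23.5 h at 37 C. ONE-Glo luminescence measured reporter inhibition; CellTiter-Fluor fluorescence tracked cytotoxicity.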

In experiment [7] the test system is thyroid hormone receptor (rat, GH3 cells). In words: qHTS assay to identify small molecule agonists of the thyroid receptor (TR) signaling pathway (AID 743066; calls by dose curve).
The target in experiment [8] is Estrogen receptor (Homo sapiens) (UniProt P03372). Nature of the experiment: qHTS assay to identify small molecule antagonists of the estrogen receptor alpha (ER-alpha) signaling pathway (AID 743069; active = well fitted curve in the direction sought with a large enough effect in the signal ratio in the repeat runs, not every such curve was filed as active; inconclusive = weak or mixed curves, or effect the other way; inactive = no such curve, though single readings can be large or run the other way; the % refers to the signal ratio). Put shortly: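 A 17beta-estradiol challenge was applied right after compound transfer to ER-alpha-UAS-bla HEK293 cells previously kept in charcoal-stripped serum. Plates stood 18 hr at 37C and 5% CO2; fluorescence was read following 2 hr FRET substrate loading at room temperature.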

Experiment [9] has the same target. In words: qHTS assay to identify small molecule agonists of the estrogen receptor alpha (ER-alpha) signaling pathway using the BG1 cell line (AID 743079). Note: nearly all actives have a fitted effect of over 20% in size. Note: potency is the fitted concentration of half-maximal effect. The conditions noted are these: BG1Luc4E2 cells, ERE-luciferase agonist, 22 h; activation: at 70.3 µM (top of the series).
% is set by controls: 0 for no effect and ±100 for the full control effect.

Aromatase (Homo sapiens), sequence (P11511 whole entry, looked up): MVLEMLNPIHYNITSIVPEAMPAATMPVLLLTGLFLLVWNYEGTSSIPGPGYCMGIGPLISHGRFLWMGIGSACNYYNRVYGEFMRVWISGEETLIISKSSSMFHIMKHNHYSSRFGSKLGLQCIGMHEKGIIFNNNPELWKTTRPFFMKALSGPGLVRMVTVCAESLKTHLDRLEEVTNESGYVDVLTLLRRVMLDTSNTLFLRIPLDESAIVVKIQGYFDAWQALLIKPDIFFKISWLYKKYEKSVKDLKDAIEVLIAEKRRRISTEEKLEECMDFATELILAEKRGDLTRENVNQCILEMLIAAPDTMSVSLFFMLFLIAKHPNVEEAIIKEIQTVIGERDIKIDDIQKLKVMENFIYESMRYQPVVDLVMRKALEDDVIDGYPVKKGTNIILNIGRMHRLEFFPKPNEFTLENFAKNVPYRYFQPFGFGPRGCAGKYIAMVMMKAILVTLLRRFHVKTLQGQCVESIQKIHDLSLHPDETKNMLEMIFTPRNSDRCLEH
Estrogen receptor (Homo sapiens), sequence (P03372 whole entry, looked up): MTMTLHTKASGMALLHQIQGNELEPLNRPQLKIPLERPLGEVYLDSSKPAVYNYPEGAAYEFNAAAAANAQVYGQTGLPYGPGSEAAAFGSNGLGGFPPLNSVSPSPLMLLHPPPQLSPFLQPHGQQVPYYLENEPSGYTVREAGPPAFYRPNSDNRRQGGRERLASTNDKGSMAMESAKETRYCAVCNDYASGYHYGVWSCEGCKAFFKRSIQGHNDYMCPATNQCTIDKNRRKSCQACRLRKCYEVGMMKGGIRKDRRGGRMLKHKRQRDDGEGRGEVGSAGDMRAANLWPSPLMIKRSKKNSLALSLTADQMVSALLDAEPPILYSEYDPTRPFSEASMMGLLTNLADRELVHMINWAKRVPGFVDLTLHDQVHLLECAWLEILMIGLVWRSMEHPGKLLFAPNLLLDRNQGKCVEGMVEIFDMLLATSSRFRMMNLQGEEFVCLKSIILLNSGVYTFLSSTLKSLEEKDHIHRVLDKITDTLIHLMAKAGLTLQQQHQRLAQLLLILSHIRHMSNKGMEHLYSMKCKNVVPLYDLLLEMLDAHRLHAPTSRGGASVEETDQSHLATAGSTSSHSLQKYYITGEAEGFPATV

Turning to `C/C=C1\NC(=O)[C@H]2CSSCC/C=C/[C@H](CC(=O)N[C@H](C(C)C)C(=O)N2)OC(=O)C(C(C)C)NC1=O` (some centres not stated), the Potency in [1] is 0.0119 µM (active); in [2] it was 6.74 µM (active); in [3], 15.1 µM [inconclusive] (active); in experiment [4], 0.0531 µM (active); in the experiment with Aromatase (Homo sapiens), 0.0094 µM (active).
With `CCSc1ccc2c(c1)N(CCCN1CCN(C)CC1)c1ccccc1S2`, the Potency entry (in experiment [1]; in experiment [2]; in experiment [5]; with Aromatase (Homo sapiens)) was “inactive” throughout.
For `Nc1ncnc2c1ncn2CCOCP(=O)(O)O`, the Potency entry in [6], in [7], in [8], in experiment [2], in experiment [3] and in experiment [9] was “inactive” in each case. Further, the Potency result in experiment [4] and in experiment [5] was “inactive” throughout.
`CC(=O)c1ccc2c(c1)N(CCCN1CCN(CCO)CC1)c1ccccc1S2`: the Potency in experiment [1] is 13.3 µM (active). For the same compound, the Potency result in experiment [2] and in experiment [4] was “inactive” in each case.
For `CCC(=O)OCC(=O)[C@@]1(OC(=O)CC)[C@H](C)C[C@H]2[C@@H]3CCC4=CC(=O)C=C[C@]4(C)[C@@]3(F)[C@@H](O)C[C@@]21C`, the Potency entry (in experiment [1]; in experiment [2]; in experiment [9]; in experiment [5]; with Aromatase (Homo sapiens)) was “inactive” throughout.
Take `CCCCC[C@H](O)/C=C/[C@H]1[C@H](O)CC(=O)[C@@H]1CCCCCCC(=O)O`: the Potency result (in [1]; in experiment [2]; in [3]; in [9]; in experiment [5]; in the experiment with Aromatase (Homo sapiens)) was “inactive” in each case.
Regarding `NCCC[C@H](N)C(=O)O`, the Potency result in experiment [6], in experiment [7], in experiment [8], in experiment [3], in [9] and in [4] was “inactive” in each case. For the same compound, the Potency entry with Aromatase (Homo sapiens) was “inactive”.
For the compound `O=C1c2ccccc2C(=O)C1c1ccc(Cl)cc1`, the Potency entry in experiment [6], in experiment [7], in [8], in [2], in experiment [3] and in experiment [9] was “inactive” each time. Also, the Potency result (in experiment [4]; with Aromatase (Homo sapiens)) was “inactive” in each case.
On to `C=CCOc1ccc(CC(=O)O)cc1Cl`, for which the Potency result (in experiment [6]; in [7]; in experiment [2]; in [4]; in experiment [5]; with Aromatase (Homo sapiens)) was “inactive” throughout. Also, the figures for the Potency in [3] and in experiment [9] were 3.79 µM [inconclusive] (active) and 0.266 µM (active), respectively.
For the compound `CC(C)(C)NC(=O)[C@H]1CC[C@H]2[C@@H]3CC=C4C=C(C(=O)O)CC[C@]4(C)[C@H]3CC[C@]12C`, the Potency result in [6], in experiment [7], in [8], in [3], in experiment [9] and in [4] was “inactive” in each case. In the experiment with Aromatase (Homo sapiens), the Potency entry was “inactive”.
On to `OC[C@H]1O[C@@H](n2cnc3c2NC=NC[C@H]3O)C[C@@H]1O`, for which the Potency result in experiment [6], in [7], in [8], in experiment [2], in experiment [3] and in [9] was “inactive” in each case. The Potency result (in [4]; in experiment [5]; with Aromatase (Homo sapiens)) was “inactive” throughout.
On to `O=C(O)CCC/C=C\C[C@@H]1[C@@H](/C=C/[C@@H](O)COc2cccc(C(F)(F)F)c2)[C@H](O)C[C@@H]1O`, for which the Potency entry (in experiment [6]; in [7]; in [8]; in [2]; in [5]; with Aromatase (Homo sapiens)) was “inactive” in each case. Moreover, the activation in experiment [9] was 49.9% (active).
For `Cn1c(=O)c2c(ncn2CCOC(=O)C(C)(C)Oc2ccc(Cl)cc2)n(C)c1=O`, the Potency result in [6], in experiment [7], in experiment [8], in [2], in [3] and in [9] was “inactive” each time. The Potency entry (in experiment [5]; with Aromatase (Homo sapiens)) was “inactive” each time. Also, the Potency in experiment [4] was 29.8 µM (active).
For the compound `CCOC(=O)COc1ccc2c(C)c(CCN(CC)CC)c(=O)oc2c1`, the Potency entry in [6], in [7], in experiment [8], in [3], in experiment [9] and in experiment [4] was “inactive” in each case. Moreover, the Potency entry (in [5]; in the experiment with Aromatase (Homo sapiens)) was “inactive” in each case.
Regarding `CS(=O)(=O)OCC(O)C(O)COS(C)(=O)=O` (configuration not stated), the Potency result in experiment [6], in experiment [7], in [8], in experiment [2], in experiment [3] and in [9] was “inactive” in each case. For the same compound, the Potency entry (in experiment [4]; in experiment [5]; with Aromatase (Homo sapiens)) was “inactive” in each case.
`CC(O)CN(C)C` (configuration not stated): the Potency entry in [6], in experiment [7], in experiment [8], in experiment [2], in experiment [4] and in experiment [5] was “inactive” throughout. Also, the Potency entry with Aromatase (Homo sapiens) was “inactive”. The Potency in experiment [9] is 11.9 µM (active).
Turning to `COc1c(O[C@@H]2O[C@H](CO)[C@@H](O)[C@H](O)[C@H]2O)cc2c(c1OC)-c1ccc(SC)c(=O)cc1[C@@H](NC(C)=O)CC2`, the Potency result (in experiment [6]; in experiment [7]; in experiment [2]; in experiment [5]; in the experiment with Aromatase (Homo sapiens)) was “inactive” in each case.
For the compound `Cc1c(Cl)cccc1Nc1ncccc1C(=O)O`, the Potency in experiment [6] was 23.7 µM (active). For the same compound, the Potency result (in experiment [7]; in experiment [2]; in [3]; in experiment [5]; with Aromatase (Homo sapiens)) was “inactive” in each case.

The values are drawn from PubChem BioAssay (Tox21).
